Data on 68 molecules can be found in PubChem BioAssay AID2551 (National Center for Advancing Translational Sciences (NCATS), 2010).

The whole screen tested about 310,000 compounds, of which about 17,000 (5.5%) were called active. About 11% were inconclusive and are not listed. This is one part of a sample in which actives are shown more often than they occur. Calls come from the whole dose curve; as a rule, active = well fitted inhibition curve with a large enough effect; inconclusive = small, poorly fitted or top-dose-only effect, or effect the other way; inactive = no such curve, though single readings can be large or run the other way.
% is set by controls: 0 for no effect and ±100 for the full control effect; potency is the fitted concentration of half-maximal effect.

In the test the target is Nuclear receptor ROR-gamma (Mus musculus) (UniProt P51450). Nature of the test: qHTS for inhibitors of ROR gamma transcriptional activity. Note: nearly all actives have a fitted effect of over 60% in size. The note with it: Drosophila S2 Gal4-RORgamma UAS-luciferase reporter, 20 h; series mostly up to 53.6 µM; activity change, negative = inhibition: at the top concentration. An outline of the steps: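 Luminescence from a UAS-regulated Photinus luciferase reporter in stably transfected Drosophila Schneider cells is measured; decreased signal marks ROR gamma inhibition. Fusion expression is induced by 700 uM copper sulfate for 20 hr.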
Sequence of Nuclear receptor ROR-gamma (Mus musculus) (P51450 whole entry, looked up, the tested form may be a part): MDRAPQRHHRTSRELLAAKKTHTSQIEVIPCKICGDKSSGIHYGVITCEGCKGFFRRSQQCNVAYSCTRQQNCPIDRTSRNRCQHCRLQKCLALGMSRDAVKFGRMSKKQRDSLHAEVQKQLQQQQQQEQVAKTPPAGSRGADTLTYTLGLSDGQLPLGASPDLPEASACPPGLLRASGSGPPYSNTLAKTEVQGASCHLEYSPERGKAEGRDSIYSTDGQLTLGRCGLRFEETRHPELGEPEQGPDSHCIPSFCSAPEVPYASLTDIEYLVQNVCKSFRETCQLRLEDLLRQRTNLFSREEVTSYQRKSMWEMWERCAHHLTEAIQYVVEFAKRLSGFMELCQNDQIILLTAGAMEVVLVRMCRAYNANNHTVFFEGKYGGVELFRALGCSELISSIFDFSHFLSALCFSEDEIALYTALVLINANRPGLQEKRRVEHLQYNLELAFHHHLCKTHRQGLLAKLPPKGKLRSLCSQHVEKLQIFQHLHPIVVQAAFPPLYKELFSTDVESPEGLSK
In general terms: qHTS replaces the single test concentration by a dilution series.
On to `Cc1ccc(C)c(OCCC(=O)OCC(=O)N2CCN(c3ccccc3)CC2)c1`, for which the “activity change, negative = inhibition” value is 22.2% (inactive).

Take `O=C(COc1ccc([N+](=O)[O-])cc1)Nc1ccc(N2CCCC2)cc1`: the “activity change, negative = inhibition” value was -9.99% (inactive).

For the molecule `O=C(N/N=C/c1ccc([N+](=O)[O-])o1)c1cn(-c2ccccc2)nc1-c1ccc(F)cc1`, the “activity change, negative = inhibition” value was -38.7% (inactive).

In the case of `COC(=O)c1ccc(Nc2ncnc3sccc23)cc1`, the “activity change, negative = inhibition” value was 38.8% (inactive).

On to `COc1ccc(-n2nc3c(N4CCC(C(=O)NCc5ccccc5)CC4)nnc(C)c3c2C)cc1`, for which the “activity change, negative = inhibition” value was -18.6% (inactive).

As to `Cc1ccc(Oc2nc(-c3ccccn3)nc3ccccc23)cc1`, the Potency is 0.251 µM (active).

`CCN(CC)S(=O)(=O)c1ccc(N2CCOCC2)c(NC(=O)C2CSC3(C)CCC(=O)N23)c1` (stereo not drawn): the “activity change, negative = inhibition” value is -10.9% (inactive).

Consider `Cc1ccccc1CNC(=O)CCC(=O)N1Cc2ccccc2Oc2ncccc21`, for which the “activity change, negative = inhibition” value was 4.13% (inactive).

In the case of `CCn1c(NC(=O)c2nn(C)cc2Br)nc2ccccc21`, the Potency was 2.51 µM (active).

In the case of `Cc1cccc(CCNS(=O)(=O)c2ccc3c(c2)NC(=O)CO3)c1`, the “activity change, negative = inhibition” value was -11.1% (inactive).

As to `O=C(NCCCn1ccnc1)c1cc(Br)c(Br)s1`, the “activity change, negative = inhibition” value is 16.4% (inactive).

In the case of `CCCCn1c(SCC(=O)NCC2CCCO2)nc2ccc(N3CCOCC3)cc2c1=O` (stereo not drawn), the Potency is 2.51 µM (active).

For `COC(=O)c1oc2ccc(Br)cc2c1NC(C)=O`, the “activity change, negative = inhibition” value is -12.5% (inactive).

For the molecule `Cc1cc(NCc2ccco2)n2c(nc3ccccc32)c1C#N`, the “activity change, negative = inhibition” value was 38.8% (inactive).

As for `O=C(Oc1ccc(-c2nc(-c3ccccn3)no2)cc1)c1ccccc1`, the “activity change, negative = inhibition” value is 1.49% (inactive).

Turning to `Cc1nc2ccccc2cc1O`, the “activity change, negative = inhibition” value is 10% (inactive).

As to `CC1(C)C(c2cccs2)=[N+]([O-])C2(CCCCC2=O)N1O` (stereo not drawn), the “activity change, negative = inhibition” value was -25.3% (inactive).

For `COc1cc(C(=S)NCc2ccccc2)cc(Br)c1O`, the “activity change, negative = inhibition” value was 15.3% (inactive).

For `COCCNC(=S)N/N=C/c1c(C)[nH]c2ccccc12`, the Potency was 11.2 µM (active).

In the case of `CC(C)(C)c1ccc(C(=O)N2CCN(CCNC(=O)C(=O)Nc3ccc(F)cc3)CC2)cc1`, the “activity change, negative = inhibition” value was 42.6% (inactive).

Consider `N#C/C(C(=O)N1CCOCC1)=C1/SC(Cc2ccc(F)cc2)C(=O)N1c1ccccc1` (stereo not drawn), for which the “activity change, negative = inhibition” value was 19.1% (inactive).

In the case of `Cc1c(C)c2ccc(OCC(=O)N3CCN(c4cccc(Cl)c4)CC3)cc2oc1=O`, the “activity change, negative = inhibition” value was 0.847% (inactive).

Turning to `Cc1cccc(C(=O)NCCCN2CCCC2=O)c1`, the “activity change, negative = inhibition” value is -6.33% (inactive).

In the case of `CC1CC(C)CN(C(=O)CCNC(=O)Cn2cnc3ccccc3c2=O)C1` (stereo not drawn), the “activity change, negative = inhibition” value is 19% (inactive).

Regarding `CSc1ncc(Cl)c(C(=O)Nc2cc(C)ccc2C)n1`, the “activity change, negative = inhibition” value is 1.49% (inactive).

For `COc1ccc(NC(=O)/C(Cl)=C(/Cl)S(=O)Cc2ccc(C)cc2)cn1` (stereo not drawn), the “activity change, negative = inhibition” value was 15.4% (inactive).

As for `CN1CCC(OC(=O)COc2ccc(Cl)cc2Cl)CC1`, the “activity change, negative = inhibition” value was -3.03% (inactive).

Consider `O=C(Nc1nncs1)c1ccccc1NS(=O)(=O)c1cccs1`, for which the “activity change, negative = inhibition” value was 24.2% (inactive).

As to `Cc1cccc(NC(=O)c2ccc(OCC(=O)NCc3ccccc3)cc2)c1C`, the “activity change, negative = inhibition” value is 1.17% (inactive).

`Cc1ccc(-c2c3c(=O)n(C)c(=O)n(C)c3cn2-n2cnnc2)cc1`: the Potency was 15.8 µM (active).

In the case of `CC(=O)c1ccc(S(=O)(=O)N(C)CCCC(=O)N(C)Cc2ccccc2F)cc1`, the “activity change, negative = inhibition” value is 28.3% (inactive).

Regarding `CCOC(=O)C1CCCN(S(=O)(=O)c2ccc3c(c2)C(C)(C)C(=O)N3C)C1` (stereo not drawn), the “activity change, negative = inhibition” value is -5.47% (inactive).

Take `CCCc1[nH]nc2c1C(c1ccc(Br)s1)C(C#N)=C(N)O2` (stereo not drawn): the Potency was 12.6 µM (active).

In the case of `CC1CC(C)CN(CCCNC(=O)c2csc3c2CCCCC3)C1` (stereo not drawn), the “activity change, negative = inhibition” value was -3.43% (inactive).

For `S=C(Nc1ccc(Br)cc1Cl)NC1CCN(Cc2ccccc2)CC1`, the Potency was 10 µM (active).

In the case of `COc1ccc(-c2csc3ncnc(N4CCN(S(=O)(=O)c5ccccc5C#N)CC4)c23)cc1`, the “activity change, negative = inhibition” value is 0.197% (inactive).

Consider `Fc1ccc(Br)cc1/C=N/n1cnnc1`, for which the “activity change, negative = inhibition” value is -8.64% (inactive).

For the molecule `COc1ccc(CN2CC(C(=O)NCCc3ccc(Cl)cc3)CC2=O)cc1` (stereo not drawn), the “activity change, negative = inhibition” value is 17.2% (inactive).

As to `COc1ccc(OCc2cc(C(=O)N3CCCC3)no2)c2ccccc12`, the “activity change, negative = inhibition” value was -2.3% (inactive).

For the molecule `COc1ccc(CNC(=O)C(NS(=O)(=O)c2cccc3nsnc23)C(C)C)cc1` (stereo not drawn), the “activity change, negative = inhibition” value is 5.6% (inactive).

Consider `CCOC(=O)N1CCN(C(=O)c2cn(C)c3ccc(S(=O)(=O)N4CCCC4)cc3c2=O)CC1`, for which the “activity change, negative = inhibition” value is -31.5% (inactive).

`COc1ccc(C(C)NC(=O)C2CCCC2)cc1` (stereo not drawn): the “activity change, negative = inhibition” value is 3.72% (inactive).

Turning to `CSCCC(NS(=O)(=O)c1ccccc1F)C(=O)N1CC=C(c2ccccc2)CC1` (stereo not drawn), the “activity change, negative = inhibition” value was 15.2% (inactive).

Turning to `O=C(COC(=O)/C=C/c1cccs1)NC1CCCCC1`, the “activity change, negative = inhibition” value was 21.6% (inactive).

`O=C(O)/C=C/c1cn(-c2ccccc2)nc1-c1cccs1`: the “activity change, negative = inhibition” value was 2.06% (inactive).

Take `Cc1cc(Oc2ccccc2)nc(N2CCOCC2)n1`: the “activity change, negative = inhibition” value is 23.6% (inactive).

For the molecule `OC(c1ccc(Cl)cc1)C(CN1CCOCC1)c1ccccc1` (stereo not drawn), the “activity change, negative = inhibition” value was 3.28% (inactive).

As for `CSc1nc2sc3c(c2c(=O)[nH]1)CCc1ccccc1-3`, the “activity change, negative = inhibition” value was -60.4% (inactive).

For `CC(=O)N1CCC(C(=O)OCc2ccc(Cl)cc2)(c2ccccc2)CC1`, the “activity change, negative = inhibition” value is 12.7% (inactive).

Consider `COc1ccc(C(=O)/C=C/Nc2ccccn2)cc1`, for which the Potency was 3.55 µM (active).

In the case of `CCCCCNC(=O)C1c2ccccc2Oc2ccccc21`, the “activity change, negative = inhibition” value was -9.9% (inactive).

For `C/C(=N\N(C)C)c1ccc(OCCOc2ccc([N+](=O)[O-])cc2)cc1`, the “activity change, negative = inhibition” value was 26% (inactive).

On to `CCOc1ccc(NC(=O)c2ccc(NC(=O)C3CCCO3)cc2)cc1` (stereo not drawn), for which the “activity change, negative = inhibition” value was -12.3% (inactive).

For the molecule `O=C(NNC(=S)Nc1ccc(F)cc1)[C@H]1C[C@@H]1c1ccccc1`, the “activity change, negative = inhibition” value was -42.6% (inactive).

Turning to `CC1CCN(C(=S)NC(=O)c2ccccc2Br)CC1`, the Potency is 0.562 µM (active).

Consider `CCCCC(=O)Nc1cc(C)c2c(=O)oc3ccccc3c2n1`, for which the “activity change, negative = inhibition” value is 3.53% (inactive).

As to `c1ccc2c(c1)CCc1snnc1-2`, the “activity change, negative = inhibition” value was -4.13% (inactive).

`O=C(Nc1ccc2c(c1)OCCO2)c1cnccn1`: the “activity change, negative = inhibition” value is -26.5% (inactive).

Regarding `Oc1ccc(N=Nc2nccs2)c(O)c1`, the Potency was 7.08 µM (active).

As for `Cc1cc(C)cc(NC(=O)NCc2ccccn2)c1`, the “activity change, negative = inhibition” value was 11.9% (inactive).

For the molecule `Cc1ccc2nc(-c3ccc(NC(=O)CN(C)S(=O)(=O)c4ccccc4)cc3)sc2c1`, the Potency is 2 µM (active).

Take `O=[N+]([O-])c1ccccc1/C=N/n1c(COc2ccccc2)n[nH]c1=S`: the “activity change, negative = inhibition” value is -17.4% (inactive).

`COCCNc1ccc(-c2n[nH]c(=O)c3ccccc23)cc1[N+](=O)[O-]`: the “activity change, negative = inhibition” value is -3.41% (inactive).

With `Cc1ccccc1NC(=O)N1CCCC1C(=O)NCc1ccccc1` (stereo not drawn), the “activity change, negative = inhibition” value is 24.5% (inactive).

On to `Cc1cnc(NC(=O)c2ccccn2)s1`, for which the Potency was 0.794 µM (active).

Regarding `O=C(CN1CCN(c2ccc(F)cc2)CC1)Nc1cccc(C(F)(F)F)c1`, the “activity change, negative = inhibition” value is 1.67% (inactive).

For the molecule `O=C(/C=C/c1ccc(Cl)c([N+](=O)[O-])c1)c1cccnc1`, the “activity change, negative = inhibition” value is -10.5% (inactive).

As to `CN(C)/N=C/c1cc(Cl)cc([N+](=O)[O-])c1O`, the Potency was 11.2 µM (active).
